Active and inactive are the calls of the source.

Experiment [1] can be described thus: optical density shifts of acrAB sulA E. coli – strain DRC41, OD650, 48 h, E. coli filamentation inducer project, primary screen (AID 1152).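 Also: E. coli MC1000 strain DRC41 lacking acrAB efflux pump and sulA.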 Conditions: higher = more signal, called active from +8 up or from −8 down.
Experiment [2] can be described thus: probe aLefty1 binding on compound microarray – biochemical, small-molecule microarray, 635/667 nm fluorescence, primary screen (AID 1153).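 Also: score merges spot fluorescence with signal-to-noise ratio from the scanned slide images.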 Conditions: higher = more signal.
Experiment [3] in a line: plasmodial surface anion channel blockers, osmotic lysis – cell-based, P. falciparum Indochina, OD700, 1 h, primary screen (AID 1154). Conditions: P. falciparum Indochina infected RBC osmotic lysis, higher = more signal, called active from +8 up or from −8 down.
Experiment [4] can be described thus: plasmodial surface anion channel blockers, osmotic lysis – cell-based, P. falciparum Indochina, OD700, 2 h, primary screen (AID 1155).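 Also: lysis reports solute entry through the parasite surface anion channel PSAC.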 Conditions: P. falciparum Indochina infected erythrocytes, higher = more signal, called active from +8 up or from −8 down.
Experiment [5] can be described thus: changes in parasitized red cell lysis, either direction – P. falciparum Indochina, OD700, 3 h, PSAC antagonist project, primary screen (AID 1156). The settings on record: P. falciparum-infected erythrocytes, osmotic lysis, higher = more signal, called active from +8 up or from −8 down.
Experiment [6] is described as follows: plasmodial surface anion channel blockers, osmotic lysis – cell-based, P. falciparum Indochina, OD700, 18 h, primary screen (AID 1157). Conditions: P. falciparum Indochina infected erythrocytes, osmotic lysis OD700, 18 h; higher = more signal, called active from +8 up or from −8 down.
The nature of experiment [7]: S6 kinase pathway phospho-S6 level changes – cell-based, A549, cytoblot, luminescence, serum-stimulated, primary screen (AID 1158).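 Also: serum-stimulated A549 lung adenocarcinoma cells; signal is phosphorylated S6 detected by cytoblot immunostaining with HRP secondary.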 The settings on record: 5 h, higher = more signal.
Experiment [8] concerns the target NADPH oxidase 2 (Homo sapiens) (UniProt P04839). Description: compounds shifting NOX2 Amplex Red fluorescence – cell-based, HEK293-NOX2, PMA-stimulated, NOX inhibitor project, primary screen (AID 1159). Also: test concentration not given here. Conditions: 45 min, higher = more signal, called active from +8 up or from −8 down.
For experiment [9], the target named is NADPH oxidase 4 (Homo sapiens) (UniProt Q9NPH5). Nature of the experiment: compounds shifting NOX4 Amplex Red fluorescence – cell-based, HEK293-NOX4, tetracycline-induced, NOX inhibitor project, primary screen (AID 1160). Conditions: HEK293-NOX4, Amplex Red H2O2 fluorescence, 45 min; higher = more signal, called active from +8 up or from −8 down.
Chain of NADPH oxidase 4 (Homo sapiens) (Q9NPH5 whole entry, looked up): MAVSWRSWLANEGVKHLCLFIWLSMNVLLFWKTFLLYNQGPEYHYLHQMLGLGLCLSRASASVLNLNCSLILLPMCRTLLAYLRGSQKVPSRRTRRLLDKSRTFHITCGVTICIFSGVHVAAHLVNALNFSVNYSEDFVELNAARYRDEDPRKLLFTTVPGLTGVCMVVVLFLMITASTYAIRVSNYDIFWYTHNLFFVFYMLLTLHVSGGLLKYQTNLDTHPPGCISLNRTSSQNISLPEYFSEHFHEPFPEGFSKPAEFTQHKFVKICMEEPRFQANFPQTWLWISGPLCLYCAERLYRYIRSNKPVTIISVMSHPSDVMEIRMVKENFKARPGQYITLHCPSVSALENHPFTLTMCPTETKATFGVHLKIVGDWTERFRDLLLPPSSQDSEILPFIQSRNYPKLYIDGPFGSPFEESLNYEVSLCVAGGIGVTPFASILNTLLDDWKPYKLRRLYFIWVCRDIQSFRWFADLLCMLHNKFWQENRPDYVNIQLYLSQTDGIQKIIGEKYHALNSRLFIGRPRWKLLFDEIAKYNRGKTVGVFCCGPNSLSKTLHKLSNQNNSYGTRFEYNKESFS
Experiment [10] addresses NADPH oxidase 5 (Homo sapiens) (UniProt Q96PH1). Description: compounds shifting NOX5 Amplex Red fluorescence – cell-based, HEK293-NOX5, NOX inhibitor project, primary screen (AID 1161). Conditions: HEK293-NOX5, ionomycin, 45 min, higher = more signal.
A short description of experiment [11]: compound effects on lung adenocarcinoma cell viability – A549, calcein-AM fluorescence, 48 h, basal, profiling panel (AID 1162). Also: test concentration not given here. The settings on record: higher = more signal.
A short description of experiment [12]: compound effects on differentiated 3T3-L1 adipocyte viability – cell-based, 3T3-L1 adipocytes, calcein-AM fluorescence, 48 h, basal, profiling panel (AID 1163). Also: test concentration not given here. The settings on record: 3T3-L1 adipocytes viability, higher = more signal.
Experiment [13] can be described thus: compound effects on hepatocellular carcinoma cell viability – HepG2, calcein-AM fluorescence, 48 h, basal, profiling panel (AID 1164). Also: test concentration not given here. The settings on record: higher = more signal.
Experiment [14] can be described thus: compound effects on multiple myeloma cell viability – MM1S, calcein-AM fluorescence, 48 h, basal, profiling panel (AID 1165).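 Also: viability of MM1S multiple myeloma cells under basal unstimulated conditions; test concentration not given here.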 The settings on record: higher = more signal.
Experiment [15] can be described thus: calcein-AM signal in unstimulated myeloma cells – cell-based, calcein-AM fluorescence, 48 h, PK04 Diversity Set, profiling panel (AID 1166).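 Also: cells grown under basal conditions without added stimulus; test concentration not given here.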 Conditions: RPMI8226 myeloma viability, higher = more signal.
Experiment [16] in a line: JC-1 mitochondrial signal, unstimulated HepG2 cells – cell-based, JC-1 fluorescence, 24 h, 100 nL compound, profiling panel (AID 1167). Also: test concentration not given here. Conditions: HepG2 mitochondrial potential, higher = more signal.
A short description of experiment [17]: JC-1 mitochondrial signal, unstimulated adipocytes – cell-based, JC-1 fluorescence, 3T3-L1 adipocytes, 24 h, 100 nL compound, profiling panel (AID 1168). Also: test concentration not given here. Conditions: JC-1 mitochondrial fluorescence, higher = more signal, called active from +8 up or from −8 down.
The nature of experiment [18]: JC-1 mitochondrial signal, unstimulated myeloma cells – cell-based, JC-1 fluorescence, RPMI8226, 24 h, 100 nL compound, profiling panel (AID 1169). Also: test concentration not given here. The settings on record: JC-1 mitochondrial potential fluorescence, higher = more signal.
A short description of experiment [19]: JC-1 mitochondrial signal, unstimulated MM1S myeloma – cell-based, JC-1 fluorescence, 24 h, 100 nL compound, profiling panel (AID 1170). Also: test concentration not given here. The settings on record: MM1S mitochondrial potential, higher = more signal.
A short description of experiment [20]: resazurin metabolic signal in A549 cells – cell-based, resazurin fluorescence, 24 h, PK04 Diversity Set, profiling panel (AID 1171). Also: test concentration not given here. The settings on record: A549 viability, higher = more signal, called active from +8 up or from −8 down.

Chain of NADPH oxidase 5 (Homo sapiens) (Q96PH1 whole entry, looked up): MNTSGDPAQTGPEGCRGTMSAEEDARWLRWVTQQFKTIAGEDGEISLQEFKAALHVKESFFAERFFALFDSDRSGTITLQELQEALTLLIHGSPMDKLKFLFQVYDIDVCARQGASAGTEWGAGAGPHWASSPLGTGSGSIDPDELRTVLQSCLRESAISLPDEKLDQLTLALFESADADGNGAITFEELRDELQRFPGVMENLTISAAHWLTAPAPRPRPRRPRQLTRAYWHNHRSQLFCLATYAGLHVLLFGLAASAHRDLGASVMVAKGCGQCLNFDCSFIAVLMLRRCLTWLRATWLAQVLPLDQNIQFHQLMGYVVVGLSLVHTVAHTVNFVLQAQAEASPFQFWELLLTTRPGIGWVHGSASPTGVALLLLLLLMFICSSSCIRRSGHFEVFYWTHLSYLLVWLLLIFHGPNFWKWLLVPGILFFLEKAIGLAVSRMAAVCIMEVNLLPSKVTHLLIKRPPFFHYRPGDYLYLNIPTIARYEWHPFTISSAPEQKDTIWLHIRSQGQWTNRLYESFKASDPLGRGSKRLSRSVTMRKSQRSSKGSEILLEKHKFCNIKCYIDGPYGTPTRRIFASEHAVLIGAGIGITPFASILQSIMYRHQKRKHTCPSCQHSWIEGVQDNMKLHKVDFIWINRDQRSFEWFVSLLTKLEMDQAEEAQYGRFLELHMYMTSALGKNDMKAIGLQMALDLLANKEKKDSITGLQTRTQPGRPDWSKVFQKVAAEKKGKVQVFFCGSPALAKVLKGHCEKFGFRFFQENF
Chain of NADPH oxidase 2 (Homo sapiens) (P04839 whole entry, looked up): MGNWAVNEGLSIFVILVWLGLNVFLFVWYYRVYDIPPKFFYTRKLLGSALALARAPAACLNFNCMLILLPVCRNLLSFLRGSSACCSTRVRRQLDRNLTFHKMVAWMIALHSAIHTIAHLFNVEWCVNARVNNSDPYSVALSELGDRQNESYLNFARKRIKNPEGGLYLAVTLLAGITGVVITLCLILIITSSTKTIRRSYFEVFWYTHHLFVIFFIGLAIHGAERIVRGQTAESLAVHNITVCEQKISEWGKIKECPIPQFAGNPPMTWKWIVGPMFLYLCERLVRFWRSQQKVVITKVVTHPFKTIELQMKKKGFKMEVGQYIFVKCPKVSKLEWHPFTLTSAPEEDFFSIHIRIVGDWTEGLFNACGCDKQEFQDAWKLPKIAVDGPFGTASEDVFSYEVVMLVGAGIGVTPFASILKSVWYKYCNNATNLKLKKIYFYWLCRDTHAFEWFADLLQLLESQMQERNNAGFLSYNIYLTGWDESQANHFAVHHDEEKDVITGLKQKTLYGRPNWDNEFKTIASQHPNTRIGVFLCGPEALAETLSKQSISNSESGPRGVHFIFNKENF

As for `COc1ccc([Si](C)(C)[C@@H]2[C@@H](CCO)O[C@]3(C(=O)N(Cc4cccc(N5CCOC5=O)c4)c4ccccc43)[C@H]2C)cc1`, the z-score in experiment [1] was -0.196 (inactive); in [3], 31.3 (active); in [4], 29.8 (active); in experiment [5] it was -0.28 (inactive); in experiment [6] it was 3.29 (inactive); in experiment [7] it was 0.715. Moreover, the z-score was -0.327 (inactive) in experiment [8]; 2.15 (inactive) in experiment [9]; 1.98 in experiment [10]; -0.687 in [11]; -0.514 in experiment [12]; -0.769 in experiment [13]. Further, the z-score in experiment [14] is -2.11; in experiment [15], -4.17; in experiment [16] it was 0.183; in experiment [17], 1.05 (inactive); in [18], -0.978; in experiment [19] it was -1.78. For the same compound, the z-score in experiment [20] was -1.76 (inactive). The compound also gave a composite z-score in experiment [2] of 0.0357.
As for `CCCNC(=O)[C@@]1(Sc2ccc(C)cc2)CC(=O)N(Cc2ccccc2C(F)(F)F)[C@@H]1c1ccc(CO)cc1I`, the z-score in experiment [1] is 0.0676 (inactive); in [3], 5.14 (inactive); in [4], 0.0162 (inactive); in experiment [5], 0.378 (inactive); in experiment [6], -1.95 (inactive); in experiment [7], 2.26. The z-score in experiment [8] is 0.781 (inactive); in experiment [9] it was -2 (inactive); in experiment [10], -0.0781; in [11], -0.567; in [12], 1.12; in experiment [13] it was -1.14. In addition, the z-score in experiment [14] is -2.3; in experiment [15] it was -2.56; in experiment [16], -0.453; in [17] it was -1.02 (inactive); in experiment [18], -0.355; in [19] it was -1.78. Besides, the z-score in experiment [20] was 0.821 (inactive). This compound came in with a composite z-score in experiment [2] of 0.0999.
On to `C[N+](C)(C)CCCC[C@@H]1NC(=O)[C@@H]2C[C@H](C(=O)NCCCCCN)[C@H](c3ccc(O)cc3)N2C1=O`, for which the z-score in experiment [1] was 1.31 (inactive); in experiment [3] it was 0.455 (inactive); in [4] it was 0.0158 (inactive); in experiment [5], -0.284 (inactive); in experiment [6], -1.78 (inactive); in experiment [7], 0.612. The z-score in experiment [8] was -0.102 (inactive); in [9], -0.316 (inactive); in experiment [10] it was 1.33; in experiment [11], 1.01; in [12] it was 0.641; in experiment [13], 0.383. Further, the z-score is 0.312 in [14]; 0.828 in experiment [15]; 1.79 in [16]; -0.13 (inactive) in experiment [17]; 0.243 in experiment [18]; 0.41 in experiment [19]. For the same compound, the z-score in [20] is -0.0115 (inactive). Moreover, the composite z-score in [2] is 0.906.
Take `O=C(NC1CC1)[C@@H]1c2ccccc2C(=O)N(Cc2cc(F)cc(C(F)(F)F)c2)[C@H]1c1ccc(CO)cc1`: the z-score in experiment [1] is -0.857 (inactive); in [3], 1.88 (inactive); in experiment [4] it was 0.115 (inactive); in experiment [5], 0.943 (inactive); in [6], 0.0358 (inactive); in [7], -0.185. Besides, the z-score in experiment [8] is -0.0603 (inactive); in [9], 0.463 (inactive); in experiment [10], 0.515; in experiment [11], 0.35; in [12] it was -0.392; in experiment [13] it was -0.134. Besides, the z-score in [14] is -1.65; in [15], 0.88; in experiment [16], 0.86; in [17], -0.587 (inactive); in experiment [18], 0.0276; in [19] it was -0.232. For the same compound, in [20], the z-score was 1.36 (inactive). Also, the composite z-score in experiment [2] is -0.205.

These data come from PubChem BioAssay.
